{
  "source": "PubChem BioAssay AID2551",
  "about": "(National Center for Advancing Translational Sciences (NCATS), 2010)",
  "note": "Out of some 310,000 compounds screened, about 17,000 (5.5%) were called active. About 11% were inconclusive and are not listed. The full list was thinned out, with actives kept by preference. Unmarked numbers belong to inactive results. Calls follow the shape of the dose curve; as a rule, active = well fitted inhibition curve with a large enough effect; inconclusive = small, poorly fitted or top-dose-only effect, or effect the other way; inactive = no such curve, though single readings can be large or run the other way. % is scaled to controls: 0 for no effect and ±100 for the full control effect; potency is read from the fitted curve at half-maximal effect.",
  "data": [
    {"target": "Nuclear receptor ROR-gamma (Mus musculus) (UniProt P51450)", "sequence (P51450 whole entry, looked up, the tested form may be a part)": "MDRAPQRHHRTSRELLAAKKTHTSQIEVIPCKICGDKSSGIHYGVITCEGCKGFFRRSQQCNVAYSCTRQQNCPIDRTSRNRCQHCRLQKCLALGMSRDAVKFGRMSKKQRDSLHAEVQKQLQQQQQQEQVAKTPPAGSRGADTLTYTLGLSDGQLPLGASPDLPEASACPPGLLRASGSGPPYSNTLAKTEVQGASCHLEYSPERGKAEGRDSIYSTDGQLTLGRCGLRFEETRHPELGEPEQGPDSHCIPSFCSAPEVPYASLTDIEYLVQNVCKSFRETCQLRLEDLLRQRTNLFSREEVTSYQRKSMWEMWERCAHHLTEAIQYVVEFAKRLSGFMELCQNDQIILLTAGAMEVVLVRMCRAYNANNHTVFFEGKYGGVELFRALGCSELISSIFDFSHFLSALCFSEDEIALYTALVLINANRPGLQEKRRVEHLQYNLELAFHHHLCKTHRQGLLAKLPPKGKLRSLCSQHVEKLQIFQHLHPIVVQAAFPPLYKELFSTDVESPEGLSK", "experiment": "qHTS for inhibitors of ROR gamma transcriptional activity; also: nearly all actives have a fitted effect of over 60% in size", "conditions": "Drosophila S2 Gal4-RORgamma UAS-luciferase reporter, 20 h; series mostly up to 53.6 µM; activity change, negative = inhibition: at the top concentration", "excerpt": "NIH Molecular Libraries Probe Production Network [MLPCN] NIH Chemical Genomics Center [NCGC] MLPCN Grant: R03 DA026211-01 Assay Provider: Dan Littman, New York University Assay Overview: The retinoic acid-related orphan receptor (ROR) gamma is a transcription factor that has a central role in the differentiation of Th17 cells, a subset of T helper cells that secrete the inflammatory cytokines IL-17, IL-17F, and IL-22. Th17 cells have been implicated in graft versus host disease, autoimmune disease and asthma. ROR gamma is induced in naive T helper cells in the presence of TGF-beta combined with IL-6, IL-21, or IL-23, and thereafter directs the expression of the Th17 lineage cytokines. To study the mechanism of action of ROR gamma, an insect cell-based assay was screened. This Drosophila Schneider cell line was stably transfected with two vectors: a gene expressing a fusion of the Gal4 DNA binding domain and ROR gamma transactivation domain under the control of the metallothionine promoter and a Photinus luciferase reporter regulated by the Gal4 binding site enhancer, UAS. […] Small molecule inhibitors of ROR gamma activity are detected by a decrease in luciferase reporter activity.\nAssay Protocol Summary: For screening, 600 cells in 4 uL/well were dispensed into white solid 1536-well plates (Grenier) using a solenoid-based dispenser. Following transfer of 23 nL compound or DMSO vehicle by a pin tool, the plates were incubated 1 hr at ambient temperature, and 1 uL/well copper sulfate (700 uM final concentration) was added. The plates were centrifuged 15 s at 1000 RPM and incubated 20 hr at ambient temperature. After addition of 1.5 uL Photinus luciferase detection reagent, the plates were incubated 10 min at ambient temperature and then read by an ViewLux (Perkin Elmer) to detect luminescence. Keywords: NIH Roadmap, MLPCN, MLI, MLSMR, qHTS, NCGC, qHTS, nuclear hormone receptor, retinoic acid-related orphan receptor, ROR gamma", "values": [
      {"smiles": "Cn1cc(S(=O)(=O)Nc2ccc(Cl)cc2Cl)c(=O)n(C)c1=O", "activity change, negative = inhibition": "-23.8%"},
      {"smiles": "CCNC(=O)CCc1nc(-c2ccc(C(C)(C)C)cc2)no1", "Potency": "0.0447 µM (active)"},
      {"smiles": "CCCCC(CC(C)O)c1n[nH]c(=S)n1-c1ccccc1", "note": "(centres undefined)", "activity change, negative = inhibition": "2.91%"},
      {"smiles": "COc1cc2cc(CN(CCN3CCCC3)C(=O)Nc3ccccc3Cl)c(=O)[nH]c2cc1OC", "activity change, negative = inhibition": "-28.4%"},
      {"smiles": "CN1/C(=C\\C(=O)c2cccnc2Cl)C(C)(C)c2ccccc21", "activity change, negative = inhibition": "33.5%"},
      {"smiles": "CC(=O)Nc1ccc(-c2nc3ccccc3o2)cc1", "activity change, negative = inhibition": "-26.3%"},
      {"smiles": "COc1cccc(NC(=S)N(Cc2ccc(C)cc2)Cc2ccccn2)c1", "activity change, negative = inhibition": "-103%"},
      {"smiles": "Cc1ccc(C)c(N2CCN(C(=O)CCCn3c(=O)c4cccn4c4cccnc43)CC2)c1", "activity change, negative = inhibition": "33%"},
      {"smiles": "Cc1ccc(Nc2nc(-c3sc(NC(=O)c4ccccc4)nc3C)cs2)cc1", "activity change, negative = inhibition": "-23.5%"},
      {"smiles": "C=CCn1cc(Cl)cc(C(=O)Nc2ccccc2)c1=O", "activity change, negative = inhibition": "14.3%"},
      {"smiles": "COC(=O)c1ccc(C(=O)Nc2cc(Cl)ccc2Cl)cc1NC(=O)c1ccccc1C", "Potency": "11.2 µM (active)"},
      {"smiles": "O=C(NCc1ccncc1)C(=O)NCC1OCCN1S(=O)(=O)c1ccc(Br)cc1", "note": "(centres undefined)", "activity change, negative = inhibition": "-10.9%"},
      {"smiles": "CC(C)CC(=O)N1CCN(Cc2cccc(Cl)c2)CC1", "activity change, negative = inhibition": "-20.8%"},
      {"smiles": "COc1ccccc1Oc1nc(-c2cccnc2)nc2ccccc12", "activity change, negative = inhibition": "-19.1%"},
      {"smiles": "O=C(NCCc1ccc(Cl)cc1)C1CCCN1C(=O)NCc1ccccc1", "note": "(centres undefined)", "activity change, negative = inhibition": "0.783%"},
      {"smiles": "COc1ccc(C2C3=C(CCCC3=O)N(CC(=O)O)C3=C2C(=O)CCC3)cc1", "activity change, negative = inhibition": "-18.3%"},
      {"smiles": "O=C(Nc1ccc(O)cc1)c1ccc(NC(=O)c2ccco2)cc1", "activity change, negative = inhibition": "7.16%"},
      {"smiles": "CCCNC(=O)CCc1c(C)nc2c(c(C)nn2-c2ccc(C)cc2)c1C", "activity change, negative = inhibition": "-17.6%"},
      {"smiles": "Cc1cnc(NC(=O)c2ccc(Cl)nc2)s1", "Potency": "15.8 µM (active)"},
      {"smiles": "CCN(CC)CCCNC(=O)c1c(O)c2cc(F)cc3c2n(c1=O)C(C)CC3", "note": "(centres undefined)", "activity change, negative = inhibition": "-23%"},
      {"smiles": "CC(=O)Nc1ccc(S(=O)(=O)Oc2ccc(Br)cc2C(=S)N2CCOCC2)cc1", "activity change, negative = inhibition": "7.9%"},
      {"smiles": "COc1cc(/C=N/NC(=O)Cc2ccccc2)cc(OC)c1OC", "activity change, negative = inhibition": "0.299%"},
      {"smiles": "COc1cc2[nH]c(=S)n(Cc3ccc(F)cc3)c(=O)c2cc1OC", "Potency": "1.78 µM (active)"},
      {"smiles": "O=C(NC(=S)NC1CCSC1=O)c1ccccc1F", "note": "(centres undefined)", "activity change, negative = inhibition": "-29.6%"},
      {"smiles": "C[C@H]1[C@H]2c3nc4ccccc4n3C[C@H]1ON2C1CCCCC1", "Potency": "11.2 µM (active)"},
      {"smiles": "CCC1=Nc2cc(C(=O)NCCCN3CCOCC3)ccc2Sc2ccc(Br)cc21", "activity change, negative = inhibition": "2.37%"},
      {"smiles": "O=C(NNS(=O)(=O)c1ccc([N+](=O)[O-])cc1)C1CCCCC1", "activity change, negative = inhibition": "-7.5%"},
      {"smiles": "COc1ccc(CCNC(=O)C2CCCN2C(=O)Nc2ccccc2)cc1OC", "note": "(centres undefined)", "activity change, negative = inhibition": "-13.3%"},
      {"smiles": "Cc1ccccc1C(=O)Nc1ccccc1NC(=O)c1ccccc1C", "activity change, negative = inhibition": "-10.9%"},
      {"smiles": "CN(Cc1ccccc1)C(=O)c1ccc(NC2=NC3CS(=O)(=O)CC3S2)cc1", "note": "(centres undefined)", "activity change, negative = inhibition": "-0.867%"},
      {"smiles": "S=C1SCN(CCN2CCOCC2)CN1Cc1ccccc1", "activity change, negative = inhibition": "-38.9%"},
      {"smiles": "CC(=O)Nc1ccc(-c2csc(NC(=O)Nc3ccccc3)n2)cc1", "activity change, negative = inhibition": "30.4%"},
      {"smiles": "COc1ccc(OC)c(CNC(=O)Cn2nc(C)c3c(C)n(-c4ccc(C)cc4)nc3c2=O)c1", "activity change, negative = inhibition": "33.3%"},
      {"smiles": "COc1ccc2[nH]c(=O)c(C3c4cc(OC)c(OC)cc4CCN3C(=O)c3ccco3)cc2c1", "note": "(centres undefined)", "activity change, negative = inhibition": "-0.908%"},
      {"smiles": "O=C(CNC(=O)c1ccccc1)NCC(=O)OCc1ccc(Cl)cc1", "activity change, negative = inhibition": "5.95%"},
      {"smiles": "O=C(N/N=C/c1ccccn1)C12CC3CC(CC(C3)C1)C2", "Potency": "2.82 µM (active)"},
      {"smiles": "CCc1ccc(NC(=O)CCNS(=O)(=O)c2cccs2)cc1", "activity change, negative = inhibition": "36.2%"},
      {"smiles": "CSc1sc(C(=O)NNC(=O)c2ccc(Cl)cc2)c2c1C=CCC2", "activity change, negative = inhibition": "-5.15%"},
      {"smiles": "COC(=O)c1cccc(C(=O)N2CCC(CCC(=O)NCc3ccc(F)cc3)CC2)c1", "activity change, negative = inhibition": "7.81%"},
      {"smiles": "COc1cc(/C=N/NC(=O)CNC(=O)c2ccncc2)ccc1OC(C)=O", "activity change, negative = inhibition": "5.03%"},
      {"smiles": "CCC1(C)Cc2c(sc3[nH]c(=S)n(Cc4ccccc4)c(=O)c23)CO1", "note": "(centres undefined)", "Potency": "0.708 µM (active)"},
      {"smiles": "CC(=O)Oc1ccc(N(C(C)=O)S(=O)(=O)c2ccc3ccccc3c2)cc1Br", "activity change, negative = inhibition": "40.7%"},
      {"smiles": "COC(=O)c1ccccc1NC(=O)C1CCN(C(=O)N2CCOc3ccccc32)CC1", "activity change, negative = inhibition": "-18.9%"},
      {"smiles": "Cc1cccnc1NC(=O)c1cccc(S(=O)(=O)N2CCN(c3ccc(F)cc3)CC2)c1", "activity change, negative = inhibition": "-44%"},
      {"smiles": "C=CCn1c2ccccc2c2nnc(SCc3[nH]c(=O)[nH]c3C(=O)CCCCC(=O)OCC)nc21", "Potency": "12.6 µM (active)"},
      {"smiles": "O=C(NCCCc1ccccc1)C1CCC(=O)N(CCc2ccc(Cl)cc2)C1", "note": "(centres undefined)", "activity change, negative = inhibition": "39.6%"},
      {"smiles": "CC(C)(C)NC(=O)CSc1nnc(NC(=O)CCc2ccccc2)s1", "activity change, negative = inhibition": "5.59% [at 1.91 µM]"},
      {"smiles": "O=C(NCc1ccccc1)C(c1ccco1)N(C(=O)c1csnn1)c1ccccc1F", "note": "(centres undefined)", "activity change, negative = inhibition": "1.19%"},
      {"smiles": "Cc1ccc(NC(=S)NCCc2ccc(Cl)cc2)c(C)c1", "Potency": "2.82 µM (active)"},
      {"smiles": "COc1cc(/C=N/Nc2ccc(C)cc2)cc(Br)c1O", "activity change, negative = inhibition": "5.16%"},
      {"smiles": "COc1ccc(/C=N/NC(=O)c2ccc3c(c2)OCCO3)c(OC)c1", "activity change, negative = inhibition": "13.5%"},
      {"smiles": "Cc1cc(C)c2nc(N(CCN(C)C)C(=O)/C=C/c3cccs3)sc2c1", "activity change, negative = inhibition": "-0.19%"},
      {"smiles": "Cc1nc(Nc2ccccc2F)c2nnn(Cc3ccccc3Cl)c2n1", "activity change, negative = inhibition": "3.39%"},
      {"smiles": "C/C(=N\\NC(=O)NC1CCCCC1)c1ccc(OC(F)F)cc1OC(F)F", "activity change, negative = inhibition": "-26.9%"}
    ]}
  ]
}
